Results filed as inconclusive are left out. The source made the active and inactive calls. The call rests on the fitted dose curve; in most records, active means well fitted cell-killing curve with a large enough effect; inconclusive means small, poorly fitted or top-dose-only effect, or effect the other way; inactive means no such curve, though single readings can be large or run the other way.
Potency means the concentration at half of the fitted maximal effect.

The experiment in a line: Quantitative High-Throughput drug screen in 47 multiple myeloma cell lines against the NCATS MIPE library collection: MMM1_PLB cell viability assay (AID 1918976). Further: nearly all actives have a fitted effect of over 35% in size. As to conditions: MMM1 myeloma cells viability, CellTiter-Glo, 48 h; series mostly up to 45.8 µM. The text has this:
PI: Beverly A. Mock Ph.D.
Laboratory of Cancer Biology and Genetics,
Center for Cancer Research, National Cancer Institute,
National Institute of Health, Bethesda, Maryland
Drug resistance and disease progression are common in multiple myeloma (MM) patients, underscoring the need for new therapeutic combinations. […] We hypothesized that effective combinations would reduce MYC expression and enhance p16 activity. […] These preclinical data identify potentially useful drug combinations for evaluation in drug-resistant MM and reveal potential mechanisms of combined drug sensitivity.
Described herein is the primary MIPE qHTS used to cherrypick compounds. Validated compounds were then further tested for potential synergistic activiy.
[1] Peat TJ, Gaikwad SM, Dubois W, Gyabaah-Kessie N, Zhang S, Gorjifard S, Phyo Z, Andres M, Hughitt VK, Simpson RM, Miller MA, Girvin AT, Taylor A, Williams D, D'Antonio N, Zhang Y, Rajagopalan A, Flietner E, Wilson K, Zhang X, Shinn P, Klumpp-Thomas C, McKnight C, Itkin Z, Chen L, Kazandijian D, Zhang J, Michalowski AM, Simmons JK, Keats J, Thomas CJ, Mock BA. Drug combinations identified by high-throughput screening promote cell cycle transition and upregulate Smad pathways in myeloma. Cancer Lett. 2023 Aug 1;568:216284. doi: 10.1016/j.canlet.2023.216284. Epub 2023 Jun 24. PMID: 37356470; PMCID: PMC10408729.
SEQUENCE No. (e.g., 1, 2, 3, etc.); […] (e.g., Cells, Incubation, Reagent, etc.); VALUE and DESCRIPTION.
1; Cells; 5 uL; white, solid bottom 1536-well Greiner assay plate.
2; Compounds; 23 nL; Kalypsis pin tool (Wako USA) equipped with a 1536-well pin head to transfer to the assay plates.
3; Incubation; 48 hours; 37C incubation.
4; Reagent;5uL; CellTiter Glo (Promega).
5; Detector; 425V; Luminescence; Viewlux PerkinElmer.
NOTES (numbers refer to Sequence numbers above)
1. The cell-based screening methods employed in this study were like those previously published. Briefly, the corresponding myeloma cell lines were screened in 1,536-well plates with 500 cells, 5-uL per well for inhibition of cell viability (assessed by measuring ATP levels with CellTiterGlo).
2. NCATS MIPE 4.0 library of approved and investigational drugs were added using the Kalypsis pin tool. Wells treated with DMSO only for 100% viability and media only for 0% viability were used as controls.
3. The assay plates were covered and incubated for 48 hours in a 37C, 5% CO2 incubator with controlled humidity.
4. After 48 hours, CellTilter-GloTM luminescent substrate mix (Promega) reagent was added to the assay plate and plates we incubated for 5 min at room temperature.
5. Signal was measured as median relative luminescence units on a ViewLux (PerkinElmer) multiplate reader.
[1] Heske CM, Davis MI, Baumgart JT, Wilson K, Gormally MV, Chen L, Zhang X, Ceribelli M, Duveau DY, Guha R, Ferrer M, Arnaldez FI, Ji J, Tran HL, Zhang Y, Mendoza A, Helman LJ, Thomas CJ. Matrix Screen Identifies Synergistic Combination of PARP Inhibitors and Nicotinamide Phosphoribosyltransferase (NAMPT) Inhibitors in Ewing Sarcoma. Clin Cancer Res. 2017 Dec 1;23(23):7301-7311. doi: 10.1158/1078-0432.CCR-17-1121. Epub 2017 Sep 12. PMID: 28899971; PMCID: PMC6636827.
(Cellular ATP, detected with luciferase, serves as a proxy for viable cell number.)
In the case of `COc1cc(Nc2ncc(F)c(Nc3ccc4c(n3)NC(=O)C(C)(C)O4)n2)cc(OC)c1OC`, the Potency is 1.48 µM (active).
Under `O=C(O)c1cc(O)c2c(c1)C(=O)c1cccc(O)c1C2=O` stands 2.15 µM (active).
In the case of `Clc1ccc(C(c2ccc(Cl)cc2)n2cc[n+](CC(OCc3ccc(Cl)cc3Cl)c3ccc(Cl)cc3Cl)c2)cc1` (stereo not given), the Potency was 18.7 µM (active).
The result for `O=C(CCN1CCN(C(=O)OCc2cc(Cl)cc(Cl)c2)CC1)c1ccc2[nH]c(=O)oc2c1` reads 10.5 µM (active); that for `O=c1cc(CN2CCOCC2)occ1OCCCCCSc1ccnc2cc(C(F)(F)F)ccc12`, 16.6 µM (active); that for `O=c1cc(-c2ccc(O)cc2)oc2cc(O)cc(O)c12`, 18.7 µM (active).
Turning to `CC(C)OC(=O)C(C)(C)Oc1ccc(C(=O)c2ccc(Cl)cc2)cc1`, the Potency was 18.7 µM (active).
Take `O=C(NCc1ccccc1)c1csc(Nc2ccncn2)n1`: the Potency was 14.8 µM (active).
The result for `O=C1NC(=O)C(=Cc2cccc(C(F)(F)F)c2)S1` reads 23.5 µM (active); that for `Cc1nc(N)sc1-c1ccnc(Nc2ccc(N3CCOCC3)cc2)n1`, 20.9 µM (active); that for `COc1ccc(-c2oc3c(CC=C(C)C)c(OC4O[C@H](CO)[C@@H](O)[C@H](O)[C@@H]4O)cc(O)c3c(=O)c2OC2O[C@@H](C)[C@H](O)[C@@H](O)[C@@H]2O)cc1` (stereo not given in full), 23.5 µM (active).
On to `NC(=O)c1cnc(-c2ccc(C3(N)CCC3)cc2)c(-c2ccccc2)c1`, for which the Potency is 0.743 µM (active).
The result for `CCOC(CN1C(=O)[C@](CC(=O)Nc2ccc(C)cc2)(NC(=O)Nc2ccc(C)cc2)c2ccccc21)OCC` reads 23.5 µM (active).
Under `COc1cc2ncnc(Nc3ccc(F)c(Cl)c3)c2cc1OCCCN1CCOCC1` stands 54 µM (active); under `CCc1ccc(OCc2ccccc2C(=O)Nc2ccc3nc(C)cc(N)c3c2)cc1`, 6.62 µM (active).
Consider `O=C1NC(=O)C(=Cc2ccc3nccnc3c2)S1`, for which the Potency is 8.12 µM (active).
Regarding `CC(C)(C)C(=O)Oc1ccc2c(c1)nc(NC(=O)c1cccc([N+](=O)[O-])c1)n2CCCO`, the Potency is 13.2 µM (active).
The result for `Nc1ncnc2c1ncn2[C@@H]1O[C@H](CO)C[C@@H]1O` reads 1.32 µM (active).
As to `CC[C@]1(O)C[C@@H]2CN(CCc3c([nH]c4ccccc34)[C@@](C(=O)OC)(c3cc4c(cc3OC)N(C=O)[C@@H]3C45CCN4CC=C[C@](CC)([C@H]45)[C@@H](OC(C)=O)[C@]3(O)C(=O)OC)C2)C1` (stereo not given in full), the Potency is 10.5 µM (active).
The result for `Oc1ccc(C2=Cc3ccc(O)cc3OC2)cc1` reads 5.26 µM (active); that for `C[C@]12CC[C@@H]3c4ccc(O)cc4C[C@@H](CCCCCCCCCS(=O)CCCC(F)(F)C(F)(F)F)[C@H]3[C@H]1CC[C@H]2O` (stereo not given in full), 18.7 µM (active); that for `CC(=O)Nc1ccc([C@H](C)C(=O)Nc2ncc(C(C)C)s2)cc1`, 6.62 µM (active).
Take `O=C(Nc1cc(Cl)cc2c1[nH]c1cnccc12)c1cccnc1`: the Potency is 11.8 µM (active).
Regarding `O=C1C[C@@H](c2ccc(O)cc2)Oc2cc(O)cc(O)c21`, the Potency is 1.48 µM (active).
`NC(=O)[C@@H](CCC(F)(F)F)N(Cc1ccc(-c2ncon2)cc1F)S(=O)(=O)c1ccc(Cl)cc1`: the Potency is 26.4 µM (active).
Under `N#C[C@H]1C[C@H]2C[C@@H]2N1C(=O)[C@@H](N)C12CC3CC(CC(O)(C3)C1)C2` stands 1.48 µM (active); under `Clc1ccc(CCC(Cn2ccnc2)Sc2c(Cl)cccc2Cl)cc1` (stereo not given), 26.4 µM (active); under `O=C(NCc1ccncc1)C12C[C@H]3C[C@@H](C1)CC(c1ccc(Cl)cc1)(C3)C2`, 14.8 µM (active).
Under `CC[C@H]1OC(=O)[C@H](C)C(=O)[C@H](C)[C@@H](O[C@H]2O[C@H](C)C[C@H](N(C)C)[C@@H]2O)[C@](C)(OC)C[C@@H](C)C(=O)[C@H](C)[C@H]2N(CCCCn3cnc(-c4cccnc4)c3)C(=O)O[C@]12C` stands 18.7 µM (active).
The result for `CC(=O)Oc1cc2c(s1)CCN(C(C(=O)C1CC1)c1ccccc1F)C2` (stereo not given) reads 1.48 µM (active).
In the case of `O=C1C(Cl)=C(NCCN2CCOCC2)C(=O)c2ncccc21`, the Potency was 2.96 µM (active).
In the case of `C=C1C(=O)OC2C=C(C)CCC=C(C)CCC12` (stereo not given), the Potency was 11.8 µM (active).
Under `O=c1c(-c2ccc(O)cc2)coc2cc(O)ccc12` stands 5.26 µM (active); under `CN(C)C1CCN(C(=O)c2ccc(NC(=O)Nc3nc(N4CCOCC4)nc(N4CCOCC4)n3)cc2)CC1`, 0.0235 µM (active).
Consider `CC(C)(C)c1cc(C(=O)O)c(NC(=O)Nc2ccc3[nH]ncc3c2)s1`, for which the Potency result was “inactive”.
On to `CC(=O)O[C@]1(C(C)=O)CC[C@@H]2[C@@H]3C[C@H](C)C4=CC(=O)CC[C@]4(C)[C@H]3CC[C@@]21C`, for which the Potency was 20.9 µM (active).
The result for `C[C@H](NC(=O)C(=O)Nc1ccccc1C(C)(C)C)C(=O)N[C@@H](CC(=O)O)C(=O)COc1c(F)c(F)cc(F)c1F` reads “inactive”; that for `CC(C)n1cnc2c(NCCCCCCNC(=O)OC(C)(C)C)nc(NCCO)nc21`, 18.7 µM (active); that for `N#CC1(c2ccc(NC(=O)c3cccnc3NCc3ccncc3)cc2)CCCC1`, 18.7 µM (active).
Under `CCC(=O)NC[C@H](Cc1ccc(OCCc2nc(-c3ccccc3)oc2C)cc1)NC(C)=CC(=O)c1ccc(C(F)(F)F)cc1` stands 20.9 µM (active).

Values taken from PubChem BioAssay (NCATS).
